# Data from PubChem BioAssay (NCATS).
# Records with an inconclusive call do not appear. Activity calls are given as the source filed them. Calls come from the whole dose curve; as a rule, active = well fitted cell-killing curve with a large enough effect; inconclusive = small, poorly fitted or top-dose-only effect, or effect the other way; inactive = no such curve, though single readings can be large or run the other way.
# Assay: Viability qHTS for spleen associated tyrosine kinase inhibitor (SYKi) drug resistant MV4-11 cells (AID 1963824); note: nearly all actives have a fitted effect of over 35% in size
# Settings: SYKi-resistant MV4-11 viability, CellTiter-Glo, 72 h; series mostly up to 45 µM
# In short: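 SYK-inhibitor-resistant MV4-11 AML cells were seeded at 500 per well onto compound and cultured 72 hours (37 °C, 5% CO2). CellTiter-Glo was then added, and after 10 min at room temperature, luminescence gave viability.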
# Potency is the fitted concentration of half-maximal effect.
row,SMILES,Potency
1,CC(C)(C)c1ccc(S(=O)(=O)Nc2ccc(Cl)cc2C(=O)c2cc[n+]([O-])cc2)cc1,20.6 µM (active)
2,CN1C[C@@H]2c3ccccc3Oc3ccc(Cl)cc3[C@H]2C1,18.6 µM (active)
3,C[C@@H]1O[C@@H](O[C@H]2[C@H](O[C@H]3CC[C@@]4(C)C(CC[C@]5(C)C4CC=C4[C@@H]6CC(C)(C)CC[C@]6(C(=O)O)CC[C@]45C)[C@]3(C)CO)OC[C@H](O)[C@@H]2O)[C@H](O)[C@H](O[C@@H]2OC[C@@H](O)[C@H](O)[C@H]2O)[C@H]1O (stereo partly specified),4.91 µM (active)
4,Cc1[nH]c(/C=C2\C(=O)Nc3cc(-c4ccccc4)ccc32)c(C)c1CCC(=O)O,10.3 µM (active)
5,O=C1NC(=O)c2cc(Nc3ccc(F)cc3)c(Nc3ccc(F)cc3)cc21,1.03 µM (active)
6,C/C=C1\[C@H](O[C@@H]2O[C@H](CO)[C@@H](O)[C@H](O)[C@H]2O)OC=C2C(=O)OCCc3ccc(O)c(c3)Oc3ccc(cc3)CCOC(=O)C[C@H]21,3.85 µM (active)
